Screens (PubChem BioAssay)
Only some compounds are listed: those with a hit (about 11% of all), similar ones and a draw of the others.
Luciferase inh: Firefly luciferase inhibition profiling of diverse chemical library using quantitative high-throughput screening. actives 2.5% (n = 76,000). purified P. pyralis luciferase, luminescence, biochemical. Potency, µM (series often up to 115 µM), most hits filed as inhibitors; further: nearly all actives have a fitted effect of over 65% in size
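Luminescence read by CCD imaging after purified firefly luciferase (10nM final) was added to substrate buffer holding 10uM D-luciferin and 10uM ATP, pH 7.5, pre-dosed with compound.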
HEK293 tox: Cytotoxic Profiling in HEK 293 Cell Line of Diverse Libraries Using Quantitative High-Throughput Screening; actives 6.6% (n = 94,000); AID 1345083, 2018; Potency, µM (doses to about 115 µM), most hits filed as inhibitors; HEK 293 viability, ATP luminescence (CellTiter-Glo), 48-72 h; further: nearly all actives have a fitted effect of over 60% in size
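Cytotoxicity was scored by loss of ATP-coupled luminescence (CellTiter-Glo) in HEK 293 cells. Compound treatment ran 48 or 72 hr at 37 degree Celsius, 5% CO2, 95% humidity.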
hNpr1 antagonist: Natriuretic polypeptide receptor (hNpr1) antagonism - Primary qHTS. HEK293 hNpr1 GloSensor cGMP, ANP-stimulated luminescence. actives 1.6% (n = 76,000). Potency, µM (titrated, usually from 46.3 µM), hits mostly inhibitors; calls by dose curve; further: nearly all actives have a fitted effect of over 60% in size
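Compound pre-incubated 30 min at room temperature on GloSensor-loaded HEK293 cells stably carrying hNpr1 and the pGS-40F cGMP biosensor. Stimulation uses hNppA at 0.1 nM final; luminescence is taken at baseline and 20 min post-agonist.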
NIH3T3 tox: Cytotoxic Profiling in NIH 3T3 Cell Line of Diverse Libraries Using Quantitative High-Throughput Screening. actives 4.3% (n = 94,000). AID 1345082, 2018. Potency, µM (series often up to 96.7 µM), most hits filed as inhibitors. NIH 3T3 viability, CellTiter-Glo ATP luminescence, 48-72 h; further: nearly all actives have a fitted effect of over 55% in size
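Luminescent ATP readout (CellTiter-Glo, 10 min RT) after 48 or 72 hr compound exposure of NIH 3T3 cells seeded at 400 cells/well in 1536-well format; quantitative HTS.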
Numbers stand for hits; - = inactive; ? = inconclusive; . = no result shown. Unless noted, the call rests on the fitted dose curve; in most records, active means well fitted curve in the direction sought with a large enough effect; inconclusive means small, poorly fitted or top-dose-only effect, or another doubt; inactive means no such curve, though single readings can be large; an effect the other way counts as inactive or inconclusive.

SMILES | Luciferase inh | HEK293 tox | hNpr1 antagonist | NIH3T3 tox
Fc1ccc(Cc2nc3nccc(-c4ccc5c(c4)OCCCO5)n3n2)cc1 | ? | 44.7µM | - | ?
O=C(Cn1ccn2nc(-c3ccc(F)cc3)c(CO)c2c1=O)Nc1cccc(Br)c1 | - | 45µM | - | ?
Cc1nn2c(c1-c1ccccc1Oc1ccccc1)N(CC1CCOCC1)CCC2 | - | ? | - | ?
O=C(c1nnc(CN2CCOCC2)n1-c1ccccc1)N1CCC[C@@H]1C(c1ccccc1)c1ccccc1 | - | ? | - | ?
O=C(NCCN1CCOCC1)c1cn2cc(-c3ccccc3)sc2n1 | . | - | . | -
CC(C)CCN1CC[C@H](c2nc3ccccc3[nH]2)C1 | 35.5µM | ? | - | -
CCc1cccc2c(C(CC(=O)NCCc3ccc(OC)c(OC)c3)c3cccc(F)c3)c[nH]c12 (centres undefined) | - | 28.2µM | - | ?
Cn1cnnc1CC1CCN(C(=O)CCc2ccccc2)CC1 | . | - | . | -
COCCNC(=O)[C@@H]1C[C@H](Oc2cccnc2)CN1C(=O)c1n[nH]c2ccccc12 | . | - | . | -
O=C(Cc1ccc(F)cc1)N1CCN(C(=O)c2nnn3c2COC(c2ccc(F)cc2)C3)CC1 (centres undefined) | - | ? | ? | -
Clc1ccc(-c2cnc([C@@H]3COCCN3C3CCNCC3)[nH]2)s1 | - | ? | - | -
O=C(c1ccsc1)N1CCC2(CC1)NC(=O)N(Cc1ccccc1)C2=O | - | - | - | ?
Cc1ccc2oc(C(=O)N(C)Cc3cc(-c4ccccc4)no3)c(C)c2c1 | - | ? | - | -
CN(C)C(=O)[C@@H]1CN(Cc2c(F)cccc2Cl)C[C@H]1CO | - | - | - | -
COC1CCC(C(=O)N2CCc3c(n(CCOc4ccccc4)n(-c4ccccc4)c3=O)C2)CC1 (centres undefined) | - | - | - | 20µM
COC(=O)c1cccc(C(=O)N[C@H]2CO[C@H]3[C@@H]2OC[C@H]3OC(=O)Nc2ccc(Oc3ccccc3)cc2)c1 | - | 10µM | - | -
CCOc1ccccc1CN1CCO[C@@H](COC)[C@@H]1c1ccccc1 | . | 40µM | . | -
CCCCn1c(=O)c(C(=O)NC2CCCc3ccccc32)nc2cccnc21 (centres undefined) | . | 40µM | . | 35µM
Cc1ccc(C(=O)N2CCC[C@H](n3c(=O)n(Cc4ccccc4)c4cccnc43)C2)cn1 | - | ? | - | -
COc1cccc(-c2cccc(C(=O)N3CCN(C(=O)Cc4ccccn4)CC3)c2)c1 | . | - | . | -
O=C1CO[C@H]2CN(Cc3ccccc3F)C[C@H]2N1c1ccccc1 | - | 79µM | - | ?
CC1(C(=O)NCc2cnccn2)CCCc2cnc(NCc3ccccc3)nc21 (centres undefined) | - | - | - | 89.1µM
O=C(NCCCN1CCCC1=O)c1ccc(-c2ccc(N3CCSCC3)nc2)cc1 | 39.8µM | ? | ? | ?
O=C(O)c1ccc(CN2CC(COc3ccccc3)C3(C2)CN(c2ccccc2)C3)cc1 (centres undefined) | - | ? | - | -
CCOC(=O)C1(Cc2cccc(C(F)(F)F)c2)CCN(Cc2cc(C(C)C)n[nH]2)CC1 | - | 25.1µM | ? | ?
SMILES | Luciferase inh | HEK293 tox | hNpr1 antagonist | NIH3T3 tox
COc1cccc(CC(=O)N2CCC3(CC2)OC(=O)N(Cc2ccccc2F)C3(C)c2ccccc2)c1 (centres undefined) | - | ? | - | 25µM
O=c1cc(-c2cccnc2)oc2c(-c3cccc(F)c3)nccc12 | - | - | - | ?
CC1(C)CC(CN2CCC3(CC2)CC(=O)N(Cc2ccccc2)C3)CCO1 (centres undefined) | - | - | - | -
OCCC1CN(Cc2nc3ccccc3s2)CCN1Cc1ccc(F)c(F)c1 (centres undefined) | - | 79µM | - | -
Cc1cc(CNC(=O)C(C)Cn2nc(C)nc2C)c2[nH]c(-c3ccccc3)c(C)c2c1 (centres undefined) | 20µM | ? | - | ?
CCOCCNC(=O)[C@@H]1CCCN1c1nccc(Nc2ccccc2Cl)n1 | . | ? | . | -
CC(C)C1=NOC2(CCN(Cc3ccccc3)C2)C1 (centres undefined) | . | - | . | -
Cn1ccnc1C(=O)N1CCC(Cc2ccc(CCC(=O)N3CCCC3)cc2)CC1 | . | 40µM | . | ?
Cc1nc(-c2ccc(F)cc2)n(CC(=O)Nc2cc(C(F)(F)F)ccc2Cl)c(=O)c1CCO | - | 32µM | - | ?
O=c1c2c(CO)c(-c3ccc(F)cc3)nn2ccn1Cc1ccc(F)cc1 | - | ? | ? | -
Cc1noc(C)c1CN1CCNc2cc(-c3ccccc3)ncc2C1 | 63µM | ? | - | ?
COc1ccc(C(=O)N[C@@H]2CN(Cc3ccccc3)C[C@H]2CO)cn1 | - | 28µM | - | ?
